The panel holds about 83,000 compounds, 20% with a hit somewhere; the sample as a whole holds those more often.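 Treatment: one concentration, 48 hours, 96-well format. Scoring: percent growth, with anything below 10 considered active.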 A number with no mark means an inactive call. Active and inactive are the calls of the source.

In the test the test system is NCI-H522 lung. The test can be described thus: NCI-60 one-dose screen, 48 h (100 = growth as untreated, 0 = no growth, -100 = all killed). The conditions noted are these: 10 µM unless noted. As for the experimental part:
Growth inhibition of the NCI-H522 human Non-Small Cell Lung tumor cell line is measured as a screen for anti-cancer activity. Cells are grown in 96 well plates and exposed to the test compound for 48 hours. Compounds are tested at a single concentration, which is 10^-5 M for most compounds. The reported endpoint is percent growth (GI% or GIPRCNT), where numbers from 0 - 100% represent growth inhibition, and numbers from -100% - 0 represent cell death. For example, a value of 40 represents 60% growth inhibition. A value of 0 means no net growth occurred over the course of the experiment. A value of -40 indicates 40% of cells at the beginning of the experiment died by the end of the experiment. A value of -100 means all cells are dead at the end of the experiment.
NCI-60 Human Tumor Cell Lines Screen was performed using the standard one-dose NCI protocol, which is described in more detail at https://dtp.cancer.gov/discovery_development/nci-60/default.htm.
Compounds with GIPRCNT values below 10 were considered active. Activity score was based on GIPRCNT using the following formula: […]
Score is 0 for GIPRCNT values of 100 or above, 50 for GIPRCNT values of 0, and 100 for GIPRCNT values of -100.
Regarding `CC1=CC(=NN=c2cc(C)n([O-])c(C)c2)C=C(C)[N+]1=O`, the growth is 67.6%.

Take `COc1cccc(/C=C2\Oc3cc(OCCN4CCCC4)ccc3C2=O)c1`: the growth was 94.5%.

With `COc1cccc(/C=C2\SC(=Nc3ccc(NC(C)=O)cc3)NC2=O)c1OC`, the growth is 89.2%.

Take `COc1ccc(/C=C/c2nc(-c3n[nH]c(=O)n3-c3ccccc3)c3ccccc3n2)cc1`: the growth was 85.6%.

Consider `COc1ccc(C2CC(c3ccc(Cl)cc3)=NN2/C=C2\SC(=S)N(NC(=O)Cc3ccccc3Nc3c(Cl)cccc3Cl)C2=O)cc1` (stereo not given), for which the growth is 65.7%.

In the case of `COc1ccc2c(c1)CC/C(=C\c1cncc(Br)c1)C2=O`, the growth is 55.7%.

Turning to `Clc1ccc2c(NCCCCNc3nc(N4CCCCC4)nc4ccccc34)ccnc2c1`, the growth is -18.6% (active).

As to `Nc1ccc(-c2cc3c(NCc4ccccc4)ncnc3s2)cc1`, the growth is 72.5%.

Regarding `O=C1/C(=C/c2ccc3c(c2)OCO3)SC(=S)N1CCc1ccc(O)cc1`, the growth was 48.2%.

On to `N#C/C(=C\c1ccc(-c2ccc(Cl)c(Cl)c2)o1)c1nc(-c2ccco2)cs1`, for which the growth was 89.3%.

For the molecule `COc1ccc(CN2c3ccccc3Sc3ccccc32)cc1O`, the growth was -40.4% (active).

In the case of `O=C1NC(=Nc2ccc(O)cc2)S/C1=C\c1cccc(Cl)c1`, the growth was 76.3%.

With `O=S(=O)(Nc1ccc(NS(=O)(=O)c2ccccc2)c(Cl)c1)c1ccccc1`, the growth was 77.7%.

As to `N#C/C(=C\c1ccc(-c2cc(C(F)(F)F)ccc2Cl)o1)c1nc(-c2ccco2)cs1`, the growth was 85.3%.

As for `COc1ccc2c(c1)c(-c1nonc1-c1cn(C)c3ccccc13)cn2C`, the growth is 9.96% (active).

Consider `CC(=O)O[C@H]1CC[C@]2(C)[C@H]3CC=C4[C@@H]5CC(C)(C)CC[C@]5(C(=O)NCCNCCN)CC[C@@]4(C)[C@]3(C)CC[C@H]2C1(C)C`, for which the growth was -86.9% (active).

As to `O=C(O)c1ccc(N=CC(=O)c2ccc(-c3ccccc3)cc2)cc1`, the growth was 87.2%.

For `COc1cccc(-c2nc(SCC(=O)Nc3ccc(C(=O)/C=C/c4ccc(OC)c(OC)c4)cc3)[nH]c(=O)c2C#N)c1`, the growth is 75.4%.

On to `CCOC(=O)c1cc(C(=O)c2ccc(O)c(O)c2)n2ccc(-c3ccn4c(C(=O)c5ccc(O)c(O)c5)cc(C(=O)OCC)c4c3)cc12`, for which the growth is 82.7%.

As for `NCCNc1nc(Nc2ccc(-c3nc4ccccc4[nH]3)cc2)c2cn[nH]c2n1`, the growth was 16.6%.

In the case of `COc1cc(/C=C/c2cc(O)c3cc(C(C)=O)c(=O)oc3c2)cc2c1O[C@]1(C)CC[C@@H](O)C(C)(C)[C@H]1C2`, the growth was 67.7%.

As for `Clc1ccc2c(NCCNc3nc(N4CCCCC4)nc4ccccc34)ccnc2c1`, the growth is -21.8% (active).

As for `Cn1ccnc1C(=O)/C=C/c1ccc(CC(=O)Nc2ccccc2)cc1`, the growth is 12.8%.

On to `COc1cc(-c2nc(C(=O)NCC(=O)NO)nn2-c2ccc(Cl)cc2)cc(OC)c1OC`, for which the growth is 86.8%.

Turning to `CC(O)CN1CC(O)=C(c2nc3ccccc3s2)C1=N` (stereo not given), the growth was 99.9%.

Consider `COc1ccc(SC2c3ccc(C)cc3Oc3nc(N)c(C#N)c(N)c32)cc1` (stereo not given), for which the growth is -90.3% (active).

In the case of `Cc1ccc(/C=C2\SC(=S)N(CC(=O)NCCCN3CCOCC3)C2=O)cc1`, the growth is 90.5%.

Take `NC(=O)c1cc(I)ccc1NC(=O)/C=C/c1ccccc1Cl`: the growth is -45.9% (active).

Turning to `CON1C(=O)CC[C@]2(C)[C@H]3CC[C@@H]4C([C@@]5(C)CCC(=O)O5)CC[C@@]4(C)[C@]3(C)CC[C@H]2C1(C)C` (stereo not given in full), the growth was 85.9%.

For `O=Nc1c(O)c(Cl)cc2ccccc12`, the growth was 50.1%.

In the case of `NC(=NCCCOc1ccc(Cl)cc1)Nc1ccc(Cl)cc1`, the growth was 27.8%.

Consider `Cc1cc(C)nc(SC2=C(Nc3cccc(Cl)c3)C(=O)N(Cc3ccccc3)C2=O)n1`, for which the growth was 67.9% [30 µM].

Take `CCCOc1cc2ccccc2cc1C(=O)Nc1nc(NC)c2c(ccc3nccc32)[nH]1`: the growth was -74.5% (active).

As to `CC1=C[C@H]2c3c(c(O)c(O)c4oc5c(C)cccc5c(=O)c34)[C@H](c3cc(O)c(O)c4oc5c(C)cccc5c(=O)c34)[C@H]2C(C)(C)C1`, the growth was 3.27% (active).

As to `COc1ccc(-c2cc(C(=O)N=Nc3c(O)[nH]c4ccc(Br)cc34)no2)cc1`, the growth was 83.2%.

Take `Cc1nc2ccccc2n1C(=O)C[C@@H]1NC(=S)NC1=O`: the growth is 96.8%.

Take `O=c1c(F)cn(Cc2ccccc2CCl)c(=O)n1Cc1ccccc1CCl`: the growth was -61.6% (active).

For the molecule `CC(=O)NCC1c2c(n(C)c3c(Cl)c(Cl)ccc23)C(=O)NC1(C)C` (stereo not given), the growth is 92.8%.

For the molecule `COc1cc2c(cc1-c1c(C)noc1C)ncc1nc(C3CCCCC3)n([C@H](C)COC(F)F)c12`, the growth was 25.2%.

`CC1=C[C@H]2c3c(c(O)c(O)c4oc(-c5ccccc5)cc(=O)c34)[C@H](c3cc(O)c(O)c4oc(-c5ccccc5)cc(=O)c34)[C@H]2C(C)(C)C1`: the growth was -12.7% (active).

The values are drawn from PubChem BioAssay (NCI).
